The values below come from ChEMBL document CHEMBL1157539, “Thousands of chemical starting points for antimalarial lead identification” (Nature, 2010).

“And” between values parts separate entries of the source, which are not always exact repeats. Equal entries are not always repeated.

Common to all, as to format: functional
Assay [1] has as its system Plasmodium falciparum. The assay can be described thus: GSK_TCMDC: Inhibition of Plasmodium falciparum 3D7 in whole red blood cells, using parasite LDH activity as an index of growth. Test compounds present at 2uM.
Assay [2] has as its system Plasmodium falciparum. The assay can be described thus: GSK_TCMDC: Inhibition of Plasmodium falciparum Dd2 in whole red blood cells, using parasite LDH activity as an index of growth. Test compounds present at 2uM.
The next assay relates to HepG2. The assay can be described thus: GSK_TCMDC: Percent inhibition of human HepG2 cell line. Test compounds present at 10uM.

As a reminder, the Inhibition is the change of the read-out against control, counted positive when it falls. Turning to `O=C(/C=C/c1ccc(Cl)c(Cl)c1)NC1CCC(CN2CCC(c3c[nH]c4cc(C(F)(F)F)ccc34)CC2)CC1` (configuration not stated), the Inhibition with Plasmodium falciparum [1] was 100% and 98%; in the assay on Plasmodium falciparum [2], 38% and 85%.
On to `CCN(CC)CCCC(C)Nc1ccnc2cc(Cl)ccc12.O=P(O)(O)O.O=P(O)(O)O` (configuration not stated) [CHLOROQUINE PHOSPHATE], for which the Inhibition with Plasmodium falciparum [1] is 100%.
Take `COc1ccc(CC(C)NCC(O)c2ccc(Cl)c(Cl)c2)cc1` (configuration not stated): the Inhibition was determined as 98% with Plasmodium falciparum [1], 96% in the assay with Plasmodium falciparum [2] and 0% with HepG2.
On the same counts, the results for `COc1cccc(CC(C)NCC(O)c2cccc(Cl)c2)c1.Cl` (configuration not stated) are 85%, 76% and 7%.
As for `CC(=O)N(Cc1ccccc1-c1cccc(CNCc2ccc3c(c2)OCO3)c1)C1CCN(Cc2ccccc2)CC1.O=C(O)C(F)(F)F`, the values for the Inhibition with Plasmodium falciparum [1], with Plasmodium falciparum [2] and in the assay with HepG2 were 85%, 44% and 17%, respectively.
Regarding `CN1CC[C@H](N(Cc2ccccc2F)c2ccc(C#N)c(Cl)c2)C1`, the values for the Inhibition with Plasmodium falciparum [1], with Plasmodium falciparum [2] and in the assay with HepG2 were 88%, 68% and 18%, respectively.
Turning to `CCN1CCC(N2CCC(n3c(C)nc4cc(C(F)(F)F)ccc43)CC2)CC1`, the results for the Inhibition in the assay on Plasmodium falciparum [1], in the assay with Plasmodium falciparum [2] and in the assay on HepG2 were 93%, 16% and 6%, respectively.
On to `O=C(NC1CCN(CC2(c3ccc(Cl)cc3)CCC2)CC1)c1cc[nH]n1`, for which the results for the Inhibition in the assay with Plasmodium falciparum [1], in the assay on Plasmodium falciparum [2] and with HepG2 were 96%, 43% and 0%, respectively.
Regarding `CCCCCCc1cc(O)c2c3c(c(=O)oc2c1)CCN(C)C3`, the Inhibition with Plasmodium falciparum [1] is 99%; with Plasmodium falciparum [2], 66%; with HepG2, 0%.
Turning to `CN1CCC(N(C)c2nccc(N3CCN(Cc4cncn4Cc4ccccc4)CC3)n2)CC1`, the results for the Inhibition in the assay with Plasmodium falciparum [1], in the assay on Plasmodium falciparum [2] and in the assay with HepG2 were 100%, 100% and 15%, respectively.
For the molecule `Br.COC(=O)C(C)(C)c1ccc(CC(C)NCC(O)c2cccc(C(F)(F)F)c2)cc1` (configuration not stated), the Inhibition is recorded as 99% in the assay with Plasmodium falciparum [1], 98% in the assay with Plasmodium falciparum [2] and 6% in the assay on HepG2.
On the same counts, the results for `O.Oc1cccc(C2CCCN(CCc3c[nH]c4ccccc34)C2)c1` (configuration not stated) are 93%, 40% and 0%.
On to `O=C(Cc1cc(=O)oc2cc(O)ccc12)NC1CCC(CN2CCC(c3c[nH]c4ccccc34)CC2)CC1` (configuration not stated), for which the Inhibition with Plasmodium falciparum [1] was 96%; in the assay on Plasmodium falciparum [2], 0%; in the assay with HepG2, 5%.
Consider `CC[C@H]1CN2CC[C@@H]1C[C@H]2[C@H](O)c1cc(N2CCC(C)CC2)nc2ccc(OC)cc12`, for which the Inhibition with Plasmodium falciparum [1] is 99%; with Plasmodium falciparum [2] it was 98%; with HepG2, 16%.
As for `CC(=O)N(Cc1cccc(-c2cccc(CNCCc3ccccc3)c2)c1)C1CCN(Cc2ccccc2)CC1.O=C(O)C(F)(F)F`, the Inhibition is 100% in the assay with Plasmodium falciparum [1], 57% in the assay on Plasmodium falciparum [2] and 22% in the assay on HepG2.
On the same counts, the results for `CC(C)c1ccc(C=CC(=O)NC2CCC(CN3CCC(c4c[nH]c5ccccc45)CC3)CC2)cc1` (configuration not stated) are 100%, 85% and 50%.
On the same counts, the results for `CCC(C)CN1CCC(N(C)c2cc(NC(=O)c3cccc(C)c3)ccn2)CC1.O=C(O)C(F)(F)F` (configuration not stated) are 93%, 14% and 1%.
On the same counts, the results for `CC(C)N(C)C(=O)n1cnc(S(=O)(=O)C2CC3CCC2C3)n1.Cl` (configuration not stated) are 97%, 96% and 26%.
With `Cl.c1ccc2c(NCCCCCCNc3c4c(nc5ccccc35)CCCC4)c3c(nc2c1)CCCC3`, the Inhibition in the assay on Plasmodium falciparum [1] worked out at 100%; in the assay with Plasmodium falciparum [2], 51%; with HepG2, 90%.
The corresponding values for `CCC(C)CN1CCC(N(C)c2cc(NC(=O)c3ccc(F)cc3)ccn2)CC1.O=C(O)C(F)(F)F` (configuration not stated) are 93%, 32% and 4%.
The corresponding values for `CCCN(CCC)CCOC(=O)C(OCC)(c1ccccc1)c1ccccc1` are 97%, 0% and 0%.
The corresponding values for `COc1cccc(C(=O)C2CC2CN2CC=C(c3c[nH]c4ccc(OC)nc34)CC2)c1` (configuration not stated) are 94%, 89% and 8%.
As to `Cc1[nH]c2ccc([N+](=O)[O-])cc2c1C1=CCN(C)CC1`, the values for the Inhibition in the assay on Plasmodium falciparum [1], with Plasmodium falciparum [2] and in the assay on HepG2 were 86%, 68% and 6%, respectively.
On the same counts, the results for `Cl.O=C(CC1CCCC1)N(CC1CCN(Cc2ccc(C(F)(F)F)cc2)CC1)c1ccc(N2CCOCC2)c(F)c1` are 92%, 97% and 10%.
For the molecule `FC(F)(F)c1ccc(NC(=S)NC2CCC(CN3CCC(c4c[nH]c5ccccc45)CC3)CC2)cc1` (configuration not stated), the Inhibition is 100% in the assay with Plasmodium falciparum [1]; 100% and 99% with Plasmodium falciparum [2]; 65% and 92% in the assay with HepG2.
On to `CC(Cc1ccc(Sc2ccccc2)cc1)NCC(O)c1cccc(C(F)(F)F)c1` (configuration not stated), for which the Inhibition in the assay on Plasmodium falciparum [1] is 99%; with Plasmodium falciparum [2] it was 53%; in the assay with HepG2, 0%.
The corresponding values for `O=S(=O)(NC1CCC(CN2CCC(c3c[nH]c4ccccc34)CC2)CC1)c1ccc(Cl)c(Cl)c1` (configuration not stated) are 97%, 32% and 36%.
The corresponding values for `Br.CCCCCCCSc1ccc(CC(C)NCC(O)c2cccc(Cl)c2)cc1` (configuration not stated) are 100%, 99% and 94%.
In the case of `CCN1CC=C(c2c[nH]c3ccccc23)CC1`, the Inhibition in the assay on Plasmodium falciparum [1] was found to be 84%; in the assay on Plasmodium falciparum [2] it was 58%; in the assay on HepG2, 27%.
As for `CC[C@H]1CN2CC[C@H]1C[C@@H]2[C@@H](O)c1ccnc2ccccc12`, the Inhibition with Plasmodium falciparum [1] was 98%; in the assay with Plasmodium falciparum [2], 20%; in the assay on HepG2 it was 10%.
